In PubChem BioAssay (Tox21):
Inconclusive results are not listed. The source made the active and inactive calls. Unless noted, calls come from the whole dose curve; as a rule, active = well fitted curve in the direction sought with a large enough effect in the repeat runs; inconclusive = weak or mixed curves; inactive = no such curve, though single readings can be large; an effect the other way counts as inactive or inconclusive.

How the values were obtained:
[1] = qHTS assay to identify small molecule agonists of the RXR signaling pathway - cell viability counter screen (AID 1159529);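 note: HEK 293T cells carrying an RXR-alpha UAS beta-lactamase reporter; nearly all actives have a fitted effect of over 50% in size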
Procedure, shortened: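 Steps: seed RXR-alpha-UAS-bla HEK 293T cells in assay medium containing 2% charcoal-stripped FBS; incubate 5 hr; add compounds in DMSO; incubate 16 hr at 37 C; after the bla read, add CellTiter-Glo and read luminescence at 30 min.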

[2] = qHTS assay to identify small molecule antagonists of the retinoid acid receptor (RAR) signaling pathway - cell viability counter screen (AID 1159551); note: nearly all actives have a fitted effect of over 35% in size
Procedure, shortened: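 Seed C3RL4 cells; next day add compound, then retinol to 1 uM final; incubate 6 h at 37 C; add CellTiter-Glo; read luminescence after 30 min at RT.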

[3] = qHTS assay to identify small molecule antagonists of the retinoic acid receptor (RAR) signaling pathway (AID 1159552; note: nearly all actives have a fitted effect of over 50% in size)
Procedure, shortened: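 Retinol at 1 uM final stimulated RARE-luciferase expression in C3RL4 cells exposed to test compounds for 6 hr at 37 C. Reduced luminescence, read 30 min after detection reagent, indicated pathway antagonism.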

[4] = qHTS assay to identify small molecule agonists of the retinoic acid receptor (RAR) signaling pathway (AID 1159553)
Procedure, shortened: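 Activation of retinol signaling was monitored via a RARE luciferase reporter in C3RL4 cells. After 6 hr compound treatment at 37 C, detection reagent was added for 30 min at room temperature before luminescence reading.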

[5] = qHTS assay to identify small molecule antagonists of the estrogen related receptor (ERR) signaling pathway from Tox21 library - cell viability counter screen (AID 1224834); note: nearly all actives have a fitted effect of over 30% in size
Procedure, shortened: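 CellTiter-Fluor fluorescence measured; ERR cells; 17.5 h compound incubation at 37 C; 30 min reagent step.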

[6] = target: Luciferin 4-monooxygenase (Photinus pyralis) (UniProt P08659); test: qHTS assay to identify small molecule inhibitors of firefly luciferase (AID 1224835); note: nearly all actives have a fitted effect of over 25% in size
Procedure, shortened: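 Biochemical qHTS: compounds run as interplate titrations against purified firefly enzyme, with D-luciferin and ATP each at its KM concentration. Light output recorded by CCD imaging.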

[7] = qHTS assay to identify small molecule agonists of the constitutive androstane receptor (CAR) signaling pathway - cell viability counter screen (AID 1224836); note: nearly all actives have a fitted effect of over 45% in size
Procedure, shortened: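 Cells were seeded and incubated 4 hrs. Compounds were added across 15 concentrations together with PK11195 at 0.75 uM final. Plates were incubated 23 hrs at 37 C. CellTiter-Fluor was added and fluorescence measured.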

[8] = qHTS assay to identify small molecule antagonists of the constitutive androstane receptor (CAR) signaling pathway - cell viability counter screen (AID 1224837); note: nearly all actives have a fitted effect of over 45% in size
Procedure, shortened: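 Using CellTiter-Fluor, viability is scored in HepG2 cells stably carrying hCAR and a 2.2kb CYP2B6 reporter after 23 hr compound exposure across 15 concentrations, with CITCO present at 50 nM.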

[9] = target: Nuclear receptor subfamily 1 group I member 3 (Homo sapiens) (UniProt Q14994); test: qHTS assay to identify small molecule antagonists of the constitutive androstane receptor (CAR) signaling pathway (AID 1224838);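 note: HepG2 cells stably expressing hCAR with CYP2B6 luciferase reporter stimulated by CITCO; nearly all actives have a fitted effect of over 40% in size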
Procedure, shortened: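 Reporter luminescence was quantified after 24 h exposure of hCAR/CYP2B6-2.2kb double-stable HepG2 cells to compounds at 15 concentrations in the presence of 50 nM CITCO final.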

[10] = target: Nuclear receptor subfamily 1 group I member 3 (Homo sapiens) (UniProt Q14994); test: qHTS assay to identify small molecule agonists of the constitutive androstane receptor (CAR) signaling pathway (AID 1224839);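 note: HepG2 cells stably carrying human CAR and a CYP2B6 luciferase reporter; nearly all actives have a fitted effect of over 15% in size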
Procedure, shortened: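 Cells were plated and incubated 4 hrs, then dosed with compounds at 15 concentrations. PK11195 was added to 0.75 uM final. After 24 hrs at 37 C, luciferase luminescence was measured.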

[11] = qHTS assay to identify small molecule antagonists of the estrogen related receptor signaling pathway with the pleiotropic PPARgamma coactivator (PGC) from Tox21 10K library - cell viability counter screen (AID 1224840; active = well fitted cell-killing curve with a large enough effect in the repeat runs, not every such curve was filed as active; note: nearly all actives have a fitted effect of over 40% in size)
Procedure, shortened: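 Here the PGC/ERR cells serve as a cytotoxicity control: they are exposed to compounds for 17.5 hours at 37 C, and live-cell signal is quantified using CellTiter-Fluor fluorescence.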

[12] = target: Thyrotropin receptor (Homo sapiens) (UniProt P16473); test: qHTS assay to identify small molecule agonists of the thyroid stimulating hormone receptor (TSHR) signaling pathway (AID 1224843; calls by dose curve; note: nearly all actives have a fitted effect of over 45% in size)
Procedure, shortened: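 Steps: seed 800 TSHR-HEK293 cells per well; add test compound and hold 30 min at ambient temperature; dispense cAMP-d2 then anti-cAMP cryptate; incubate 1 h at ambient; measure fluorescence intensity.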

[13] = qHTS assay to identify small molecule agonists of the hypoxia (HIF-1) signaling pathway - cell viability counter screen (AID 1224844; calls by dose curve; note: nearly all actives have a fitted effect of over 50% in size)
Procedure, shortened: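 Multiplexed with the HRE beta-lactamase assay, this viability read used CellTiter-Glo luminescence (30 min, RT) on HRE-bla ME-180 cells treated 17 hrs with compounds in 0.5% dialyzed FBS medium.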

[14] = qHTS assay to identify small molecule agonists of H2AX (AID 1224845; active = well fitted activation curve with a large enough effect in the signal ratio in the repeat runs, not every such curve was filed as active; the % refers to the signal ratio)
Procedure, shortened: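 Wild-type CHO-K1 cells, plated overnight, exposed 3hr at 37C to 15 concentrations (0.76% DMSO final). Lysed, then HTRF anti-pH2AX (S139) cryptate and anti-H2AX-d2 antibodies, 24 hr room temperature; 665/620 nm emission read.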

[15] = qHTS assay to identify small molecule agonists of the hypoxia (HIF-1) signaling pathway (AID 1224846; active = well fitted activation curve with a large enough effect in the signal ratio in the repeat runs, not every such curve was filed as active; the % refers to the signal ratio)
Procedure, shortened: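 Hypoxia-pathway activation was scored as increased beta-lactamase from an HRE-controlled reporter in ME-180 cells; plated at 2,000 cells per well with 0.5% dialyzed FBS, they were exposed 17 hrs to compounds and then given CCF4-AM.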

[16] = qHTS assay to identify small molecule agonists of H2AX - cell viability counter screen (AID 1224847; calls by dose curve; note: top concentration of the series differs between compounds; nearly all actives have a fitted effect of over 30% in size)
Procedure, shortened: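 Cytotoxicity counter screen in wild-type CHO-K1 cells: a 3 hr compound treatment at 37C across 15 concentrations, followed by CellTiter-Glo luminescence to gauge viable cells.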

[17] = qHTS RealTime-Glo MT Cell Viability Assay in HepG2 cells - 24 hour (AID 1224867); note: nearly all actives have a fitted effect of over 50% in size
Procedure, shortened: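 qHTS, HepG2, 600 cells/well, RealTime-Glo (NanoLuc + prosubstrate) added with cells; 5 h preincubation; DMSO compound addition; 37 C; luminescence at 0/8/16/24/32/40 h.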

[18] = qHTS assay to identify small molecule antagonists of the estrogen related receptor (ERR) signaling pathway from Tox21 library (AID 1224848); note: nearly all actives have a fitted effect of over 50% in size
Procedure, shortened: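 Luminescent reporter read-out (ONE-Glo) from NTP's ERR cell line after 18 h treatment at 37 C with DMSO-dissolved Tox21 compounds; cells pre-plated 6 h beforehand at 2,000 per well.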

[19] = qHTS assay to identify small molecule agonists of the estrogen related receptor (ERR) signaling pathway from Tox21 library (AID 1224849; calls by dose curve; note: nearly all actives have a fitted effect of over 15% in size); conditions: ERR reporter cell line, ONE-Glo luciferase, 18 h; at 92.4 µM (top of the series) unless noted
Procedure, shortened: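 Six hours post-seeding at 37 C/5% CO2, ERR cells receive DMSO-solubilised compounds; after 18 h at 37 C, ONE-Glo reagent is applied and luminescence recorded.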
% is set by controls: 0 for no effect and ±100 for the full control effect.

Chain of Thyrotropin receptor (Homo sapiens) (P16473 whole entry, looked up): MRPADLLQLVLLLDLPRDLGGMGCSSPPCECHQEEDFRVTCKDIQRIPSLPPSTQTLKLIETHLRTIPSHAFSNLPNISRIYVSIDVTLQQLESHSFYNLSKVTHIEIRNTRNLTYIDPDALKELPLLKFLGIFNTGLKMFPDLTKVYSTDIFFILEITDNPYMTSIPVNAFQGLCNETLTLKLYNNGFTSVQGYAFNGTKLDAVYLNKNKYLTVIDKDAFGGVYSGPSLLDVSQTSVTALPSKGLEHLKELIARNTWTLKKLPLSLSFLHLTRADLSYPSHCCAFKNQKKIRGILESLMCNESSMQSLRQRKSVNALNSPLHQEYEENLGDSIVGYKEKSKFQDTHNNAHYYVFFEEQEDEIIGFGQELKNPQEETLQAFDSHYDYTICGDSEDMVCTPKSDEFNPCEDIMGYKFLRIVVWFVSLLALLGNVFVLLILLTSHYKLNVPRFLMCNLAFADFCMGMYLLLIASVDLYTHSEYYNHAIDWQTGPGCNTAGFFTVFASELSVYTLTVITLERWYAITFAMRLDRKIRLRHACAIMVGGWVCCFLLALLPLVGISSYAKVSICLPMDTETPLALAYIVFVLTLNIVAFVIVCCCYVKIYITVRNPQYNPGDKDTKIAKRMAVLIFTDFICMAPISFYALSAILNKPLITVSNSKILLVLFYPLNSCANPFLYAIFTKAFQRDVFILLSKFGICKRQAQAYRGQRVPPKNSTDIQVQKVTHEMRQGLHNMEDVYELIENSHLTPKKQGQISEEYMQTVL
Chain of Luciferin 4-monooxygenase (Photinus pyralis) (P08659 whole entry, looked up): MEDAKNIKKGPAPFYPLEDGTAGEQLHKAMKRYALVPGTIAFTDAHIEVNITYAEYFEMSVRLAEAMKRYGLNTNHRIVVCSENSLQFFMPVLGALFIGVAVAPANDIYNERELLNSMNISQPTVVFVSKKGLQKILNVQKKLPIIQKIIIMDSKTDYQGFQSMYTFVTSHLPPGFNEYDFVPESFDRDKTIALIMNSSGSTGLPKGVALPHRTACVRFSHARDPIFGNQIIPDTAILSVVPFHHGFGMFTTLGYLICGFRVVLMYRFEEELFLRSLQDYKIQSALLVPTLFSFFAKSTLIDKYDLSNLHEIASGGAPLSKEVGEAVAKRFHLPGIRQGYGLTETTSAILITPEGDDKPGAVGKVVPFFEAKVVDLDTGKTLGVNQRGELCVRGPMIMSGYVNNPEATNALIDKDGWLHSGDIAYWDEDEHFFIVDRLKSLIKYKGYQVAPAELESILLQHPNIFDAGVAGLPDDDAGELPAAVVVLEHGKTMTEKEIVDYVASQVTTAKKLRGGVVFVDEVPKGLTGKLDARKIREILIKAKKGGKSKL
Chain of Nuclear receptor subfamily 1 group I member 3 (Homo sapiens) (Q14994 whole entry, looked up): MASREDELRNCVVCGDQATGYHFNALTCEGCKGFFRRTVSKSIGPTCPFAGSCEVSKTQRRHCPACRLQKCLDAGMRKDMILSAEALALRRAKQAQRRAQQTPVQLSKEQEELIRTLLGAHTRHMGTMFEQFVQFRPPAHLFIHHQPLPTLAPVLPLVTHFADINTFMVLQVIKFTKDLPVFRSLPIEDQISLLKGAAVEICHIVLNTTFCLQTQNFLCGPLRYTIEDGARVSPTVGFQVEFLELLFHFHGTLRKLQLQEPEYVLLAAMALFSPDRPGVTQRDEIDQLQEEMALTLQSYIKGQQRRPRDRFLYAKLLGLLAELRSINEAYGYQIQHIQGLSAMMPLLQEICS

C=CC(=O)OCC1CCCO1 (stereo not given)
inactive: outcome [1] | outcome [2] | outcome [3] | Potency [4] | outcome [5] | Potency [6] | outcome [7] | outcome [8] | Potency [9] | Potency [10] | outcome [11] | outcome [12] | outcome [13] | outcome [14] | outcome [15] | outcome [16] | outcome [17]

N#Cc1ccccc1O
inactive: outcome [1] | outcome [2] | outcome [3] | Potency [4] | outcome [5] | Potency [6] | outcome [7] | outcome [8] | Potency [9] | Potency [10] | outcome [11] | outcome [12] | outcome [13] | outcome [14] | outcome [15] | outcome [17]

C/C=C(\C)C(C)=O
inactive: outcome [1] | outcome [2] | outcome [3] | Potency [4] | outcome [5] | Potency [6] | outcome [7] | outcome [8] | Potency [9] | Potency [10] | outcome [11] | outcome [12] | outcome [14] | outcome [15] | outcome [17]

Fc1ccccc1
inactive: outcome [1] | outcome [2] | outcome [3] | Potency [4] | outcome [5] | Potency [6] | outcome [7] | outcome [8] | Potency [9] | Potency [10] | outcome [11] | outcome [12] | outcome [13] | outcome [15] | outcome [16] | Potency [18] | activity change, positive = activation [19] 8.1% | outcome [17]

C[C@H]1[C@@H](c2ccccc2)NC(=O)N1C
inactive: outcome [1] | outcome [2] | outcome [3] | Potency [4] | outcome [5] | Potency [6] | outcome [7] | outcome [8] | Potency [9] | Potency [10] | outcome [11] | outcome [12] | outcome [14] | outcome [15] | outcome [16] | outcome [17]

CCn1cc(C(=O)O)c(=O)c2cnc(N3CCCC3)nc21
inactive: activity change, negative = cytotoxicity [1] -1.74% [at 6.97 µM] | activity change, negative = cytotoxicity [2] 0.0795% [at 8.39 µM] | activity, negative = inhibition [3] 5.14% [at 8.39 µM] | activation [4] 1.53% [at 8.36 µM] | viability change, negative = cytotoxic [5] 0.102% [at 8.39 µM] | activity change, negative = inhibition [6] 2.85% [at 10.5 µM] | viability change, negative = cytotoxic [7] 6.12% [at 8.39 µM] | activity change, negative = cytotoxicity [8] 1.8% [at 8.39 µM] | activity, negative = inhibition [9] -3.92% [at 8.39 µM] | activation [10] -0.437% [at 8.39 µM] | viability change, negative = cytotoxic [11] 1.85% [at 8.39 µM] | activation [12] -1.79% [at 8.39 µM] | activity change, negative = cytotoxicity [13] 0.904% [at 6.97 µM] | activation (H2AX phosphorylation) [14] 0.23% [at 14 µM] | activity change, negative = cytotoxicity [16] -5.46% [at 14 µM] | activity change, negative = cytotoxicity [17] 0.974% [at 6.97 µM]

CCOC(=O)CC1(C)OCC(C)O1 (stereo not given)
inactive: outcome [1] | outcome [2] | outcome [3] | Potency [4] | outcome [5] | Potency [6] | outcome [7] | outcome [8] | Potency [9] | Potency [10] | outcome [11] | outcome [12] | outcome [14] | outcome [15] | outcome [16] | outcome [17]

CCO
inactive: outcome [1] | outcome [2] | outcome [3] | Potency [4] | outcome [5] | Potency [6] | outcome [7] | outcome [8] | Potency [9] | Potency [10] | outcome [11] | outcome [12] | outcome [13] | outcome [14] | outcome [15] | outcome [17]
